Changes are numbered by the printed parent chain. Over roughly 5,800 sequences, “enrichment r” has its median near 0.68; the highest 2% begin near 11. Shown is part of a subset that was picked to be rich in the highest values.
B1: chr2:1632960:1633155:-|3pUTR|ENSG00000130508|msi1|FALSE|unique (ssRNA)
RNA: GGGAGUUCUACAGUCCGACGAUCGUCCAUUUUUUAGGUAUUAGAUAUGGCAGAAAAACCAUUUCCACUAUGCAAAGUUCUUUUAGACGUCAGUGAAAAUCAACUCUCAUACCUCAUGGUCUCUCUUUAAUUGACCAAAACCUUCAACAGAGGAUUGAGCAUCA
B2: ENSG00000168936:stop:overlap|stop_codon|ENSG00000168936|stop_codon|NA|stop_codon (ssRNA)
RNA: GGGAGUUCUACAGUCCGACGAUCGUGUGGCCAGCACCAACCCUGCUGUGCAGGCCUUUGACAUCUGGAGCUGGAGGCCUGCAUAGGCUGCAUGCAGACACGUGCCAGCGUGAAGCUGGUGAAGACCUGCCAGGAGGCAGCCACCAACAGAGGAUUGAGCAUCA
B3: chr17:75827259:75827360:-|3pUTR|ENSG00000092929|unk|FALSE|unique (ssRNA)
RNA: GGGAGUUCUACAGUCCGACGAUCGGACAGUUUGGCUGCUGUGUCUGCUGCGCACGCCCCCUCCCCGGACAGCACCUGCCACCUAGAAACUUUCUUAGCAAAAAAAUUAAUAAAAACAAAUCCAUUGUCCUCUUAAAAUAUGCCCAACAGAGGAUUGAGCAUCA
B4: ENSG00000107863:be:win_5701|CDS|ENSG00000107863|bound_else_gene|NA|bound_elsewhere_windowed (ssRNA)
RNA: GGGAGUUCUACAGUCCGACGAUCAGCACCUUGGCUUCAACAAACAGGCCCCUUCUUUCCAUACCACCACAGUCACCUGACCAAAUAAACGGAGAAAGCUUCCAGAACGUGAGCAAAAAUGCUAGUUCUGCAGCGAAUGCCCAACAACAGAGGAUUGAGCAUCA
B5: chr3:62294290:62294391:+|3pUTR|ENSG00000144724|msi1|total|mutant (ssRNA)
RNA: GGGAGUUCUACAGUCCGACGAUCAACCCGUCCUCUAAAAAUUCCCUAUUACUCCUACCGCAAUCUAAUAAAAACUACCUACACCGUUACUGUUUUCUUUCCUUCUUUGCCAAAUGUUUUAUAAUAAAUCUCUUAAUUACAUACCAACAGAGGAUUGAGCAUCA
B6: ENSG00000070961:be:win_4401|3pUTR|ENSG00000070961|bound_else_gene|NA|bound_elsewhere_windowed (ssRNA)
RNA: GGGAGUUCUACAGUCCGACGAUCGUUAUGACAUCUGUCCUAAUUAGUUUCUUAAAUACAUUUACUACUUAAUGGUUUUGAAGCAACUGUUUAAUUUUUAAAAUUUUUGAAAACUUGCUAAUAACCUUUUGUUCAGAAUUUAGUCAACAGAGGAUUGAGCAUCA
B7: ENSG00000113300:stop:overlap|stop_codon|ENSG00000113300|stop_codon|NA|stop_codon (ssRNA)
RNA: GGGAGUUCUACAGUCCGACGAUCUGGAGCUCUUACUGCCUUUCCUGCCCCAAGUCAACGGCAUCCACCUUCCUGGCAGGAGGUAGUCAAGCACCUUCAGAGGACAGCCUUGAUUCACUUGUAAACUUGUGAAAAUCUGAACAUCAACAGAGGAUUGAGCAUCA
B8: chr3:62294290:62294391:+|3pUTR|ENSG00000144724|msi1|FALSE|unique (ssRNA)
RNA: B5 RNA with C27U, C28A, C57U, C58A, C83U, C84A
B9: chr20:3963869:3963970:-|CDS|ENSG00000101236|unk|FALSE|bound_elsewhere (ssRNA)
RNA: GGGAGUUCUACAGUCCGACGAUCAAUCUGCCUCUCAACAUAUAUAUUGUGGUUUUUGGUACUGCUAUAUUUGUCUUCAUCCUUAGUUUACUCUUCUGUUGCUACUUGAUUAGGUAACCAAUUUUCAUUCUAUGUUACUUCAAACAACAGAGGAUUGAGCAUCA
B10: chr1:151249111:151249212:+|3pUTR|ENSG00000143398|unk|FALSE|unique (ssRNA)
RNA: GGGAGUUCUACAGUCCGACGAUCGCAGAUUGUUGAAUUCCUGUUCUAUCCCUUCUCUAUCCCACCCUGCCUUGAUAAUAUGUUAGCCCAUACCCCAAAUAACUGUCUAUAUUAGACACCCCCAGCCAGUUUCUGGCUGCCUGUCAACAGAGGAUUGAGCAUCA
B11: chr17:75827259:75827360:-|3pUTR|ENSG00000092929|unk|total|mutant (ssRNA)
RNA: B3 RNA with U83C, A84C, U95C, A96C
B12: chr17:77216858:77216994:+|3pUTR|ENSG00000129657|unk|FALSE|bound_elsewhere (ssRNA)
RNA: GGGAGUUCUACAGUCCGACGAUCUGUUUCUACCUUUAGUACCUUGCCACUCUUUUAAAACGCUGCUGUCAUUUCCCAUUUCUUAGUACUAAUGAUUCUUUGAUUCUCCCUCUAUUAUGUCUUAAUUCACUUUCCUUCCUAAAUCAACAGAGGAUUGAGCAUCA
B13: chr8:48920054:48920155:-|CDS|ENSG00000019549|unk|total|mutant (ssRNA)
RNA: GGGAGUUCUACAGUCCGACGAUCACCUAUUCAACUUUUUCUGGGCUGGCCAAACAUAAGCAGCUGCACUGCGAUGCCCAGUCCCGAAAAUCUUUCAGCUGUAAAUACUGUGACAAGGAAUAUGUGAGCCUGGGCGCCCUGAAGCAACAGAGGAUUGAGCAUCA
B14: chr12:64147824:64147925:+|3pUTR|ENSG00000196935|unk|total|mutant (ssRNA)
RNA: GGGAGUUCUACAGUCCGACGAUCCAUCUCUGUGGUGUCUUUGUUCCUUUCCUUUCAUUCAUCACUACUUUCUCCUUGACAGCCCGCUUGCAUUAAAUAAUGUGAAACUUUUACCUUUAAAAUAUUUUUUUAUCUCACUUUCAUCAACAGAGGAUUGAGCAUCA
B15: chr2:1632960:1633155:-|3pUTR|ENSG00000130508|msi1|total|mutant (ssRNA)
RNA: B1 RNA with U34C, A35C, U41C, A42C, U83C, A84C
B16: chr11:119024350:119024909:-|three_prime_utr|ENSG00000137700|control|control|control (ssRNA)
RNA: GGGAGUUCUACAGUCCGACGAUCUCCCACGGUGGCCUUCCCCCUGCACGCUCUGCGGGGAGAAAAGGAGGGGCCUGCCUGGCUAGCCCUGAACCUUUCACUUUCCAUUUCUGCGCCUUUUCUGUCACCCGGGUGGCGCUGGAACAACAGAGGAUUGAGCAUCA

The binders below were run against T1, UNK ZnF1-6 (called full-length) (human, UniProt Q9C0B0 30-357) (assay: nsRBNS (natural sequence RNA bind-n-seq); RBNS binding buffer (assumed for nsRBNS): 25 mM Tris pH 7.5, 150 mM KCl, 3 mM MgCl2, 0.01% Triton X-100, 500 ug/ml BSA, 20 U/ml SUPERase-In, 4 C; UNK is unkempt and MSI1 is Musashi-1; names of the RNAs are library labels; protein concentration not given here; high values mean tight binding).
T1 sequence: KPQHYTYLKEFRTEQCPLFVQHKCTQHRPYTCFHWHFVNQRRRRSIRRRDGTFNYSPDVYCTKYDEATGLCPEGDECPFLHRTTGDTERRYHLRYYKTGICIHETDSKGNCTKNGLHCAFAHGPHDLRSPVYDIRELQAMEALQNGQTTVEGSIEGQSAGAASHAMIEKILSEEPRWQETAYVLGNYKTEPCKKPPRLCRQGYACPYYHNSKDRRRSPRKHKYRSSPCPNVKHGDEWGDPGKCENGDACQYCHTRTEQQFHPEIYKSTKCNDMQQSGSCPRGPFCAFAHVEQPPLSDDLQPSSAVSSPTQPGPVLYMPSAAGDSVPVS
For B1, the binding signal was 0.915 enrichment R. B2 gave a binding signal of 1.06 enrichment R. B3 gave a binding signal of 25.7 enrichment R. For B4, the binding signal was 0.589 enrichment R. With B5 the binding signal was 3.11 enrichment R. Work on B6 yielded a binding signal of 5.85 enrichment R. With B7 the binding signal was 21.5 enrichment R. B8 gave a binding signal of 68.7 enrichment R. B9 showed a binding signal of 2.08 enrichment R. For B10, the binding signal was 2.26 enrichment R. Binder B11 has a binding signal of 0.989 enrichment R. In the case of B12, the binding signal is reported as 14 enrichment R. B13 gave a binding signal of 0.712 enrichment R. For B14, the binding signal was 2.22 enrichment R. With B15 the binding signal was 0.41 enrichment R. In the case of B16, the binding signal is reported as 0.719 enrichment R.

— article PMC12136788
